Where “and” joins values, the source holds several entries; their conditions need not be identical. Equal entries are not always repeated. Inconclusive results are not listed. Where a call stands in place of a potency, no number is given. Some compounds were tested as several samples or in several runs, with calls that do not always agree. Calls of active or inactive are those of the source. Calls follow the shape of the dose curve; as a rule, active = well fitted inhibition curve with a large enough effect in the repeat runs; inconclusive = weak or mixed curves; inactive = no such curve, though single readings can be large or run the other way.
Potency is read from the fitted curve at half-maximal effect.

Sequence of Cytochrome P450 2D6 (Homo sapiens) (P10635 whole entry, looked up): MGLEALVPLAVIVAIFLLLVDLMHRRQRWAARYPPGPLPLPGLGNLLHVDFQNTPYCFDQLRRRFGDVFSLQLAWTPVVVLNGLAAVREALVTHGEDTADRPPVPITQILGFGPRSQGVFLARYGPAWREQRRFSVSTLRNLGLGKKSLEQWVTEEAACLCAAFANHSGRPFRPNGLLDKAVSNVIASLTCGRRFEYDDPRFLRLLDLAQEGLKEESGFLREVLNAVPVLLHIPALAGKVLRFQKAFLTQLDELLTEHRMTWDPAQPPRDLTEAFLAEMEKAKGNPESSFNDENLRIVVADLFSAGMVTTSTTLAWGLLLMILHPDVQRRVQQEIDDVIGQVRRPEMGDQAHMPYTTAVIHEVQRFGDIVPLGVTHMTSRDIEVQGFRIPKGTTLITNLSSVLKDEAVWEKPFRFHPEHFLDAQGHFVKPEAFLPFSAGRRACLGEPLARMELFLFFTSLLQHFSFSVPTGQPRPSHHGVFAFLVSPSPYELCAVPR

This assay deals with Cytochrome P450 2D6 (Homo sapiens) (UniProt P10635). Put plainly: Cytochrome P450 Family 2 Subfamily D Member 6 (CYP2D6) small molecule antagonists: luciferase reporter qHTS assay (AID 1671196). Also: nearly all actives have a fitted effect of over 50% in size. Conditions: P450-Glo CYP2D6 enzyme assay, luciferin luminescence, 1 h; series mostly up to 115 µM. The text has this:
U.S. Tox21 Program National Center for Advancing Translational Sciences [NCATS] U.S. Environmental Protection Agency [EPA] National Institutes of Environmental Health Sciences [NIEHS] National Toxicology Program [NTP] U.S. Food and Drug Administration [FDA] Tox21 Assay Overview: Cytochrome P450 (CYP) enzymes are membrane-bound hemeproteins that play a key role in metabolism of drugs and xenobiotics. Evaluation of the effect of chemicals on CYP isozymes is useful to minimize the adverse drug reactions and toxicities in drug development process. Tox21 chemicals were tested for their effect on CYP enzyme activities by using P450-Glo (TM) screening systems (Promega Corporation, Madison, WI). These systems provide a luminescent method containing proluciferin substrates and are converted to luciferin products by CYP isozymes. The luciferin products formed are detected with a luciferin detection reagent, and the amount of light produced is proportional to CYP activity. P450-Glo (TM) CYP2D6 screening system (Catalog. No. V9890) was used to detect the compounds that interfere in CYP2D6 activity.
Tox21 Assay Protocol Summary: Two ul of enzyme-substrate mix was dispensed into medium binding white/solid 1536-well plates (Greiner Bio-One North America Inc., Monroe, NC) using a BioRaptr Flying Reagent Dispenser (FRD, Beckman Coulter, Brea, CA). […] The assay plates were incubated at room temperature for 10 min. Then 2 ul of NADPH regeneration solution was added to each well of the assay plates using an FRD and incubated at room temperature for 1 h. The reaction was stopped by adding 4 ul of detection reagent using an FRD and after 20 min incubation at room temperature the luminescence signal was measured using a ViewLux plate reader (Perkin Elmer, Shelton, CT). Data were expressed as relative luminescence units.
On the technique in general: In a reporter assay the amount or activity of a reporter protein is the signal.
`Cc1ccc(S(=O)(=O)N=C=O)cc1`: the Potency result is “inactive”.

As to `COc1ccc(C)cc1N`, the Potency is 24.3 µM (active) and 25.2 µM (active).

`Nc1nc(N)nc(-c2ccccc2)n1`: the Potency result is “inactive”.

With `CC1(C)CC(N)CC(C)(CN)C1` (stereo not given), the Potency was 36.1 µM (active) and inactive.

Take `CC(C)OP(=O)(CP(=O)(OC(C)C)OC(C)C)OC(C)C`: the Potency entry is “inactive”.

In the case of `CC(C)CC(C)O` (stereo not given), the Potency result is “inactive”.

Consider `C=CCCCCCCCCC(=O)O`, for which the Potency entry is “inactive”.

On to `O=C(O)Cn1c(=O)n(Cc2ccc(Br)cc2F)c(=O)c2ccc(Cl)cc21`, for which the Potency entry is “inactive”.

Consider `C=Cc1ccc(C)cc1`, for which the Potency entry is “inactive”.

Turning to `CC1(C)OC[C@@H]2O[C@@]3(C(=O)O)OC(C)(C)O[C@H]3[C@@H]2O1`, the Potency entry is “inactive”.

As to `CNC(=S)N(C)C`, the Potency entry is “inactive”.

For `COc1ccc([N+](=O)[O-])cc1N`, the Potency result was “inactive”.

For `O=C1CCCC1`, the Potency result is “inactive”.

Consider `CC(C)CCCCCCCOC(=O)CCCCC(=O)OCCCCCCCC(C)C`, for which the Potency entry was “inactive”.

As to `CCNc1cccc(C)c1`, the Potency result is “inactive”.

For `CNC(=O)Oc1ccc2c(c1)[C@]1(C)CCN(C)[C@@H]1N2C`, the Potency is 564 nM (active) and 977 nM (active).

Regarding `O=C(O)c1cc2ccccc2cc1O`, the Potency result was “inactive”.

Regarding `CSc1ccc(Cl)cc1`, the Potency result was “inactive”.

Turning to `O=C(O)CCCCCCCCC(=O)O`, the Potency result is “inactive”.

As for `CCOC(=O)n1ccn(C)c1=S`, the Potency entry is “inactive”.

On to `CN/C(=C\[N+](=O)[O-])NCCSCc1csc(CN(C)C)n1`, for which the Potency is 35.6 µM (active) and inactive.

As to `O=C1c2ccccc2CCc2ccccc21`, the Potency result is “inactive”.

Take `N#Cc1ccccc1`: the Potency result is “inactive”.

Regarding `CCCCCC(=O)O`, the Potency entry is “inactive”.

`C[Si]1(C)O[Si](C)(C)O[Si](C)(C)O[Si](C)(C)O1`: the Potency result is “inactive”.

For `c1ccc2c(c1)Cc1ccccc1-2`, the Potency result was “inactive”.

On to `CC(C)=CCl`, for which the Potency was 10.1 µM (active) and inactive.

As for `CCOC(=O)c1ccc(N)cc1`, the Potency entry was “inactive”.

For `C=C(C)C(=O)OCC(C)C`, the Potency result is “inactive”.

`NC(=S)NNC(N)=S`: the Potency entry is “inactive”.

`NCCNCCN`: the Potency is 63.5 µM (active).

In the case of `Brc1ccc(Br)c(Br)c1`, the Potency result is “inactive”.

Consider `CC(=O)CCC=C(C)C`, for which the Potency result was “inactive”.

For the molecule `CCCCCCCCCCCCCCCCO`, the Potency result is “inactive”.

In the case of `CC(O)CC(C)(C)O` (stereo not given), the Potency result is “inactive”.

`O=C(O)c1ccc(C(=O)O)c(C(=O)O)c1`: the Potency result is “inactive”.

In the case of `Clc1ccccn1`, the Potency entry is “inactive”.

Take `CN(C)c1ccc(O)c2c1C[C@H]1C[C@H]3[C@H](N(C)C)C(=O)C(C(N)=O)=C(O)[C@@]3(O)C(=O)C1=C2O`: the Potency result was “inactive”.

`CCCCCCCCCCCC(=O)OC`: the Potency result is “inactive”.

For the molecule `CC(CCO)CC(C)(C)C` (stereo not given), the Potency entry is “inactive”.
